High-throughput results: PubChem, National Center for Advancing Translational Sciences (NCATS)
Most compounds without a hit are left out; they make up all but 3.6% or so of the library.
Nrf2 ARE act: Nrf2 pathway activation; AREc32 ARE-luciferase reporter (MCF7-derived line), luminescence, 24 h; Potency, µM (series often up to 46.1 µM), without a hit: top-dose activation, usual class: activators; actives 0.31% (n = 410,000); AID 624171; note: % of control where 0% means no effect; nearly all actives have a fitted effect of over 65% in size
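Reporter line AREc32 (ARE-Fluc), seeded overnight in OPTI-MEM with 5% FBS; compound pin-transferred, 24 hr at 37 deg C, 5% CO2; luminescent read-out.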
TGFb inhibitor: TGF-b pathway inhibition; HepG2 CAGA-GFP TGF-b/SMAD3 reporter, GFP fluorescence, 18 h; TGF-beta stimulated, 500 pg/mL final; Potency, µM (highest dose often 46.1 µM), for the others: at the top dose activity, negative = inhibition, actives largely listed as inhibitors; AID 588855; actives 1.2% (n = 410,000); note: % is set by controls: 0 for no effect and ±100 for the full control effect; nearly all actives have a fitted effect of over 65% in size
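Per well, imaged GFP fluorescence of HEPG2 CAGA-GFP cells gives the signal; cells get compound, then TGF-beta (500 pg/mL final), 18 h at 37 degrees C; %Activity versus -TGF-beta and +DMSO controls.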
HepG2 viability: kills HepG2 cells in TGF-b inhibitor counter-screen. HepG2 CAGA-GFP viability, ATP luminescence, 18 h. Potency, µM (titrated, usually from 46.1 µM), inactives show top-dose activity change, negative = cytotoxicity, usual class: cytotoxic. actives 0.76% (n = 410,000). AID 588856
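HepG2 CAGA-GFP cells (1000/well, DMEM with 1% FBS) received compound, then TGF-beta at 500 pg/mL final, and were incubated 18 hours at 37 degrees C. Viability was read by CellTiter-Glo luminescence. Media-only wells were set as complete cell-killing and DMSO as no toxicity.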
A549 viability: A549 cytotoxicity, counter-screen for Nrf2 inhibitors. actives 0.16% (n = 390,000). Potency, µM (highest dose often 46 µM), without a hit: at the top dose activity change, negative = cytotoxicity, most hits filed as inhibitors. A549 ARE-Fluc cells, CellTiter-Fluor viability, 18-24 h; note: % is set by controls: 0 for no effect and ±100 for the full control effect
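A549 ARE-Fluc cells in 5% FBS OPTI-MEM, 5000 cells/well, rested 2 h then exposed to compounds in concentration-response for 18-24 h at 37 °C. Viability by CellTiter-Fluor fluorescence (Ex 405/Em 525) after 30 min; luciferase luminescence (BugLite, 15 min, RT) read afterwards.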
Nrf2 inh: Nrf2 pathway inhibition; Potency, µM (doses to about 46 µM), for inactives: top-dose activity change, negative = inhibition, hits mostly inhibitors; actives 2.1% (n = 360,000); A549 ARE-Fluc reporter, luciferase luminescence, 18-24 h; note: % is set by controls: 0 for no effect and ±100 for the full control effect; nearly all actives have a fitted effect of over 60% in size
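Quantitative HTS in A549 cells stably bearing an antioxidant response element-firefly luciferase construct. Inhibition of Nrf2-driven transcription was scored by luminescence after 18-24 h of compound exposure at 37 °C.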
* = called active by the depositor; ? = inconclusive; . = not tested or not shown; [ ] = dose if it differs, or a comment. Calls come from the whole dose curve; as a rule, active = well fitted curve in the direction sought with a large enough effect; inconclusive = small, poorly fitted or top-dose-only effect, or another doubt; inactive = no such curve, though single readings can be large; an effect the other way counts as inactive or inconclusive. Potency is the fitted concentration of half-maximal effect.

SMILES | Nrf2 ARE act | TGFb inhibitor | HepG2 viability | A549 viability | Nrf2 inh
Cc1cc(SCC(=O)N/N=C/c2ccccc2C(=O)O)c(C)cc1Br | 0% | 1% | -3% | 13% | -1%
COc1cc2c(cc1NC(=O)CN(C)Cc1ccc(OC)c(OC)c1)oc1ccccc12 | -1% | -8% | -10% | -12% | 16µM*
CC1=C(C(=O)N(C(C)C)C(C)C)CC(CC(=O)NCCCCc2ccccc2)C(=O)N1Cc1ccccc1 (stereo unspecified) | 0% | ? | -34% | . | .
O=C(Nc1ccc2c(c1)OCCO2)c1ccco1 | -1% | 4% | -41% | 0%[1.84 µM] | ?
COc1ccc(C2CC(c3cccc(C(F)(F)F)c3)=NN2c2ccc(S(N)(=O)=O)cc2)cc1 (stereo unspecified) | -2% | ? | -113% | -13% | 23µM*
Nc1n[nH]c(C2CC2)c1N=Nc1ccc(Cl)c(Cl)c1 | 4% | ? | -25% | -24% | 8%
CCc1ccc(N2CCn3c2nc2c3c(=O)n(Cc3ccc(F)cc3)c(=O)n2C)cc1 | 1% | -21% | -1% | -14% | ?
O=C(Cc1cccc2ccccc12)Nc1ccc(O)cc1C(=O)O | 0% | -9% | 17% | -4% | 2%
COc1ccc(CCNS(=O)(=O)c2ccc3c(c2)NC(=O)CCS3)cc1OC | 0% | -21% | -16% | -2% | ?
Cc1ccc(CS(=O)(=O)c2cn(CC(=O)N(C)c3ccccc3)c3ccccc23)cc1 | 6% | -11% | -25% | -6% | ?
O=C(O)/C=C/C(=O)Nc1ccc(SC(F)(F)C(F)(F)C(F)(F)F)cc1 | ? | 2% | -42% | -4% | ?
COC(=O)c1cc2c(n1S(=O)(=O)c1ccc(C)cc1)C(=O)C(=O)c1[nH]cc(C(=O)OCc3ccccc3)c1-2 | -2% | ? | 0.71µM* | 4.1µM* | 4.1µM*
Cc1ccc(C)c(NC(=O)c2nc(S(=O)(=O)Cc3ccc(F)cc3)ncc2Cl)c1 | 13% | 3.5µM* | 3.5µM* | ? | -5%
CC(=O)N1CCc2cc(S(=O)(=O)Nc3cccc(C(F)(F)F)c3)ccc21 | -1% | -9% | -6% | 2% | 9.2µM*
O=C(C=Cc1cccc(Cl)c1)c1ccccc1 | 0% | ? | 18µM* | 2% | ?
O=C(NCCc1c[nH]c2ccccc12)C(=O)NCC1OCCN1S(=O)(=O)c1ccc(Cl)cc1 (stereo unspecified) | -1% | -5% | -30% | -12% | 23µM*
Cc1cc(C)c(NC(=O)CSc2nc(COc3ccccc3)nc3ccccc23)c(C)c1 | 0% | -5% | -53% | ? | ?
CCn1c(O)c(C=NC2CCCC(C)C2C)sc1=S (stereo unspecified) | 4% | ? | -49% | ? | ?
Cc1ccc(CNC(=O)C2CCC(CNc3c(N4CCOCC4)c(=O)c3=O)CC2)cc1 (stereo unspecified) | 0% | -3% | -3% | -3% | 12%
COc1ccc(NC(=O)c2oc3ccc(S(=O)(=O)N4CCOCC4)cc3c2C)c(OC)c1 | -1% | 5% | 12% | 5% | -7%
CCOc1cc(NC(=O)CCl)c(OCC)cc1NC(=O)CCl | 7.1µM* | 1% | -57% | 2% | ?
CCCCCCCCn1c(=O)c(C(=O)OC)c(N)c2ccccc21 | 3% | 16µM* | -66% | ? | ?
O=[N+]([O-])c1ccc(O)c(/C=N\N=C2c3ccccc3-c3ccccc32)c1 | 15% | 2.8µM* | -38% | ? | ?
CCc1ccc(N2CCn3c2nc2c3c(=O)n(Cc3c(F)cccc3Cl)c(=O)n2C)cc1 | -1% | 2% | -2% | -8% | 23µM*
O=C(Nc1cccc2cccnc12)c1ccccc1 | . | -27% | -6% | 0% | ?
CCN(c1ccccc1)S(=O)(=O)c1ccc(C(=O)Nc2cccc(C)n2)cc1 | 0% | -25% | -32% | -18% | 18µM*
CC(=O)N1CCc2cc(S(=O)(=O)Nc3ccc(C)cc3)ccc21 | 0% | 1% | -15% | 0% | ?
CCOC(=O)Cn1c(=O)n(CC2CCCO2)c2nc(-c3cccc(C)c3)nc(C(N)=O)c21 (stereo unspecified) | -1% | -2% | -6% | -1% | .
CC(C)(C)C(=O)C(Cl)C(=O)Nc1ccccc1 (stereo unspecified) | 19% | ? | 8.9µM* | 12% | 10%
CCN(CC)c1ccc(/C=C/c2nccc3ccccc23)cc1 | . | 162% | -55% | . | .
